Experimental data published in PubChem BioAssay AID493169 (National Center for Advancing Translational Sciences (NCATS), 2011).
Results filed as inconclusive are left out. Active and inactive are the calls of the source. Calls follow the shape of the dose curve; as a rule, active = well fitted inhibition curve with a large enough effect; inconclusive = small, poorly fitted or top-dose-only effect; inactive = flat fitted curve, though single readings scatter.

experiment: CHOP2 Reporter Counterscreen Assay for Inhibitors of Ubiquitin-specific Protease USP2a; details: purified enterokinase, fluorogenic substrate, 485/531 nm; series mostly up to 38.3 µM; activity change, negative = inhibition: at the top concentration;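 also: activated enterokinase alone at 50 pM in a cell-free format rather than USP2a or CHOP2; nearly all actives have a fitted effect of over 55% in size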
Method in brief: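 Cell-free counterscreen with pre-activated enterokinase alone (50 pM final) in 20mM Tris-HCl pH 8.0, 2mM CaCl2, 2mM beta-mercaptoethanol, 0.05% CHAPS; compound preincubation 30 min RT, reporter substrate 25nM final, fluorescence read after 10 min (Ex 485/Em 531).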
% is scaled to controls: 0 for no effect and ±100 for the full control effect; potency is read from the fitted curve at half-maximal effect.

Structure (SMILES)	activity change, negative = inhibition	Potency
O=C1CS/C(=C/C(=O)c2ccccc2)N1	0.0345% (inactive)	–
CCC(C)(C)n1nnnc1C(c1ccc(C)cc1)N1CCCC1 (stereo not given)	0.491% (inactive)	–
CC(=O)Nc1ccc(NC(=O)C2CCCN(S(=O)(=O)c3ccc(Cl)cc3)C2)cc1 (stereo not given)	1.55% (inactive)	–
COc1ccc(NC(=O)CSc2nc3sc(C)cc3c(=O)n2C)c(OC)c1	-4.63% (inactive)	–
CCCCCCCCCCC[N+](C)(C)CC/C=C1/c2ccccc2Sc2ccc(Cl)cc21	–	11.2 µM (active)
CCOC(=O)Cn1c(=O)oc2cc(S(=O)(=O)Nc3cc(Cl)ccc3OC)ccc21	7.82% (inactive)	–
N#Cc1c(SCC(=O)Nc2nc3ccccc3s2)sc2c(O)cc(=O)[nH]c12	–	10 µM (active)
Nc1cc(=O)[nH]c(SCc2cccc(Cl)c2)n1	6.13% (inactive)	–
Cc1ccc([C@H]2C(C(=O)O)=CC[C@@H](c3ccc(Cl)cc3)N2S(=O)(=O)c2ccc(C)cc2)cc1	-10.9% (inactive)	–
CC(C)(C)C1C=C(Sc2ccccc2)C(=O)O1 (stereo not given)	2.04% (inactive)	–
O=C(Nc1nnc(-c2ccco2)s1)C1CCCCC1	-0.811% (inactive)	–
Cc1ccc(Cn2nnc3c(=O)[nH]c(C4CCN(S(=O)(=O)Cc5ccccc5)CC4)nc32)cc1	3.17% (inactive)	–
CC(OC(=O)c1nsc(Cl)c1Cl)C(=O)NCc1ccco1 (stereo not given)	-2.69% (inactive)	–
Cc1noc(NS(=O)(=O)c2ccc(N/C=C\C(=O)c3cccc4ccccc34)cc2)c1C	-4.93% (inactive)	–
O=C(CSCc1cnn(-c2ccccc2)c1-n1cccc1)NCC1CCCO1 (stereo not given)	4.45% (inactive)	–
CCOC(=O)N1CCN(C(=O)CN(c2ccc(C)c(C)c2)S(=O)(=O)c2ccccc2)CC1	-3.06% (inactive)	–
COc1cc(OC)cc(-c2c(C#Cc3ccsc3)c3cc(-c4ccc(OC)c(F)c4)ccc3n2C)c1	3.47% (inactive)	–
Clc1ccccc1-c1nnc2sc(-c3cccs3)nn12	-19.6% (inactive)	–
CCCCCCCCCCOC(=O)Cn1c(COc2cccc(C)c2)[n+](C)c2ccccc21	–	10 µM (active)
O=C(COC(=O)c1cccc(S(=O)(=O)N2CCc3ccccc32)c1)NC1CCS(=O)(=O)C1 (stereo not given)	7% (inactive)	–

Structure (SMILES)	activity change, negative = inhibition	Potency
Cc1cc(-c2csc(NCc3ccccc3)n2)c(C)n1C	–	12.6 µM (active)
COCCn1c(CN(Cc2ccccc2)Cc2ccccc2)nc2c1c(=O)n(C)c(=O)n2C	3.98% (inactive)	–
Cn1c(C(=O)NCCCN2CCN(c3ccccc3F)CC2)cc2c(=O)n(C)c3ccccc3c21	2.44% (inactive)	–
Cc1cc(SCC(=O)Nc2ccccc2)nc(C)n1	4.21% (inactive)	–
CC(C)(C)NC(=O)C(c1ccco1)N(C(=O)c1ccc(CN2CCOCC2)o1)c1ccccc1 (stereo not given)	-0.938% (inactive)	–
O=C(CSc1nc2ccccc2c(=O)n1CC1CCCO1)NCc1ccccc1 (stereo not given)	-3.39% (inactive)	–
CCOc1ccc(Cn2nnc(C(=O)NCc3ccccc3)c2N)cc1	0.856% (inactive)	–
O=C(CSc1ncn[nH]1)Nc1ccc(Br)cc1F	3.28% (inactive)	–
COc1cccc(N2CCN(C(=O)CN(C)S(=O)(=O)c3ccc4c(c3)CCC(=O)N4)CC2)c1	8.91% (inactive)	–
COC(=O)c1c(N2C(=O)CCC2=O)sc2c1CCCC2	-0.467% (inactive)	–
CCCCn1c(SCC(=O)N2CCC(C)CC2)nc2cc(S(N)(=O)=O)ccc21	-3.32% (inactive)	–
O=C(COC(=O)c1c2c(nc3ccccc13)/C(=C/c1ccco1)CC2)NC1CCCC1	–	2 µM (active)
CCOc1ccc(NC(=O)N(CCCN2CCOCC2)Cc2cccnc2)cc1	5.89% (inactive)	–
COc1ccc(-c2nnn(CC(=O)N3CCOCC3)n2)cc1	2.46% (inactive)	–
O=c1cc(CO)oc(CN2CCN(Cc3ccccc3)CC2)c1O	5.35% (inactive)	–
CCSc1nc(N2CCCCC2)c2c(c1C#N)CCCC2	0.66% (inactive)	–
FC(F)(F)c1cnc2c(c1)Nc1ccccc1S2	7.72% (inactive)	–
O=C(Nc1cccc(C(F)(F)F)c1)/C(=C\c1ccco1)NC(=O)c1cccs1	7.95% (inactive)	–
CCCn1nnc(NC(=O)c2cccc(OCC(C)C)c2)n1	2.56% (inactive)	–
CC(C)c1ccc(NC(=O)C(c2ccc3c(c2)OCO3)N2CCCCC2)cc1 (stereo not given)	0.102% (inactive)	–
